Test results: PubChem BioAssay (NCATS)
Inconclusive results are not listed. A number with no mark means an inactive call. Calls of active or inactive are those of the source. Calls follow the shape of the dose curve; as a rule, active = well fitted inhibition curve with a large enough effect; inconclusive = small, poorly fitted or top-dose-only effect; inactive = flat fitted curve, though single readings scatter.

Assay: P-glycoprotein substrates identified in KB-8-5-11 adenocarcinoma cell line, qHTS therapeutic library screen (AID 1346987); also: nearly all actives have a fitted effect of over 65% in size
Details: KB-8-5-11 (P-gp overexpressing) viability, CellTiter-Glo, 72 h; series mostly up to 44.5 µM; activity change, negative = cytotoxicity: at the top concentration
Outline: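 P-gp-mediated resistance screen: KB-8-5-11 cells treated 72 h with compounds in dose-response. CellTiter-Glo viability.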
% is scaled to controls: 0 for no effect and ±100 for the full control effect; potency is read from the fitted curve at half-maximal effect.

Point of comparison: `CC(C)CC(=O)OC1OC=C(CO[C@@H]2O[C@H](CO)[C@@H](O)[C@H](O)[C@H]2O)C2CC(O)C(O)(CO)C12` (some centres not stated), “activity change, negative = cytotoxicity” value 8.74% [at 17.3 µM]. Against it:
- COC(=O)C12CCC(C)C(C)C1C1=CCC3C4(C)CCC(OC(C)=O)C(C)(C)C4CCC3(C)C1(C)CC2 (configuration not stated) — lower, 0.509% [at 17.3 µM]
- Cc1ccccc1NC(=O)Nc1ccc(CC(=O)N(C)[C@@H](CC(C)C)C(=O)NCC[C@H](NC(=O)[C@@H]2CCCN2S(=O)(=O)c2cc(Cl)cc(Cl)c2)C(=O)O)cc1 — lower, -1.17% [at 17.3 µM]
- CC(=O)OC[C@]12[C@H](OC(C)=O)C(=O)[C@@H]3[C@@H](OC(C)=O)[C@@]14O[C@@]3(C)COC(=O)c1cccnc1[C@@H](C)[C@H](C)C(=O)O[C@@H]([C@H](O)[C@@H]2OC(C)=O)[C@]4(C)O — lower, -8.22% [at 17.3 µM]

With `Cc1ccc(C(=O)N(CCCN)C(c2nc3cc(Cl)ccc3c(=O)n2Cc2ccccc2)C(C)C)cc1` (configuration not stated) the Potency was 517 nM (active).
For `Cc1ccc(-c2ccc3ncc4c(c3n2)n(C2CCN(C(=O)[C@H](C)O)CC2)c(=O)n4C)cn1`, the Potency was 164 nM (active).
In the case of `COc1cc2ncnc(Nc3ccc(F)c(Cl)c3)c2cc1NC(=O)/C=C/CN1CCCCC1`, the Potency is reported as 10300 nM (active).

Point of comparison: `NC(=O)c1cccc(-c2cc(OC(=O)NC3CCCCC3)ccc2O)c1`, “activity change, negative = cytotoxicity” value -7.82%. Against it:
- OCC1OC(Oc2cc(O)cc(/C=C/c3ccc(O)cc3)c2)C(O)C(O)C1O (configuration not stated) — higher, 2.28%
- O=C(/C=C/c1ccc(O)cc1)OC1[C@H](O)CC(O)(C(=O)O)C[C@H]1O (some centres not stated) — higher, 2.39%
- CC1C(=O)CC2C3CCC(C(=O)O)C12CC3(C)CO (configuration not stated) — lower, -8.27%
- Cc1ccc(NC(=O)C(=O)NC2CC(C)(C)NC(C)(C)C2)cc1 — higher, 1.61%
